# DRD3 antagonist = antagonists of human D3 dopamine receptor | max response, negative = inhibition, % | actives 2.5% (n = 360,000) | D3R cells, DiscoveRx beta-arrestin luminescence, antagonist mode; stronger effect = lower value | AID 652054 | P35462; in the data active = max response below about -50%; inconclusive = no clear call, values can overlap the other calls; also: % is scaled to controls: 0 for no effect and ±100 for the full control effect
#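 Cells expressing the human receptor were seeded at 1500 cells/well, incubated overnight at 37 degrees C in 5% CO2, then exposed to library compounds with dopamine controls for 90 minutes at 37 degrees C before luminescent detection.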
# Rango release inh = prevents RanGTP from dissociating the Rango-importin beta complex; actives 0.071% (n = 340,000); AID 540253; Biochemical FRET Rango-importin beta, RanGTP-induced dissociation; O95149+P62826; Potency, µM (highest dose often 46.1 µM), for inactives: top-dose activity change, negative = inhibition; also: potency is read from the fitted curve at half-maximal effect; % of control where 0% means no effect; nearly all actives have a fitted effect of over 45% in size
#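 Compounds sat 5 min at room temperature with 0.1 uM Rango biosensor plus 0.25 uM importin beta, then FRET pre-read. RanGTP-RCC1 (0.6 uM Ran, 2mM GTP, 0.2 uM RCC1) added for 45 min, and the CFP/YFP post-read measured blocked complex dissociation.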
# MmCpn inh = blocks the Methanococcus maripaludis chaperonin Mm-Cpn. purified Mm-Cpn ATPase, ADP Transcreener TR-FRET. Potency, µM (top dose mostly 76.9 µM), for inactives: at the top dose activity, negative = inhibition, usual class: inhibitors. AID 504842. actives 0.031% (n = 330,000); active = well fitted inhibition curve with a large enough effect; inconclusive = small, poorly fitted or top-dose-only effect; also: potency is read from the fitted curve at half-maximal effect; % is scaled to controls: 0 for no effect and ±100 for the full control effect; nearly all actives have a fitted effect of over 80% in size
#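 25 nM Mm-CPN + cpd, 10 min 37°C; + 10 uM ATP, 30 min 37°C; buffer 30 mM Tris pH 7.4, 100 mM KCl, 5 mM MgCl2, 1 mM DTT; Transcreener ADP HTRF detection 30 min RT.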
# Rango complex inh = prevents formation of the Rango-importin beta complex; Rango CFP/YFP FRET sensor + importin beta, 45 min; Potency, µM (highest dose often 92.2 µM), without a hit: top-dose inhibition of complex formation; actives 0.031% (n = 340,000); AID 540263;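 also: potency is read from the fitted curve at half-maximal effect; 0% = DMSO wells and 100% = buffer wells lacking importin beta; nearly all actives have a fitted effect of over 15% in size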
#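 FRET biosensor Rango (snurportin 1 IBB between N-terminal EYFP and C-terminal Cerulean), 50 nM in PBS/1 mM DTT/0.02% Tween-20/0.1% BSA, preincubated 5 min RT with compound; 0.125 microM importin beta added, 45 min RT, CFP/YFP FRET ratio read.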
# D3 ag = agonists of human D3 dopamine receptor. P35462. D3R DiscoveRx beta-arrestin cells, luminescence, 90 min. max activation, %. actives 0.58% (n = 410,000). AID 652048; in the data active = max activation above about 30%; also: 0% is about no effect
#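 Agonist-mode cell screen: cells plated at 1500/well and incubated overnight at 37 °C, then exposed to library compounds for 90 min at 37 °C. Detection reagent was added for 30–60 min at room temperature, and luminescence was read.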
# PTAP TSG101 blk = blocks PTAP/TSG101 interaction to inhibit HIV-1 budding; Fluorescence polarization, FITC-PTAP peptide / Tsg101 binding; 340,000 tested, under 10 active; Potency, µM (top dose mostly 115 µM), inactives show at the top dose activity change, negative = inhibition, actives largely listed as inhibitors; active = well fitted inhibition curve with a large enough effect in the main read-out, with a control signal flat, not every such curve was filed as active; inconclusive = small, poorly fitted or top-dose-only effect, or effect the other way, or a change in a side signal; inactive = no such curve, though single readings can be large or run the other way; also: potency is read from the fitted curve at half-maximal effect; % of control where 0% means no effect
# Target sequence (Q99816 whole entry, looked up): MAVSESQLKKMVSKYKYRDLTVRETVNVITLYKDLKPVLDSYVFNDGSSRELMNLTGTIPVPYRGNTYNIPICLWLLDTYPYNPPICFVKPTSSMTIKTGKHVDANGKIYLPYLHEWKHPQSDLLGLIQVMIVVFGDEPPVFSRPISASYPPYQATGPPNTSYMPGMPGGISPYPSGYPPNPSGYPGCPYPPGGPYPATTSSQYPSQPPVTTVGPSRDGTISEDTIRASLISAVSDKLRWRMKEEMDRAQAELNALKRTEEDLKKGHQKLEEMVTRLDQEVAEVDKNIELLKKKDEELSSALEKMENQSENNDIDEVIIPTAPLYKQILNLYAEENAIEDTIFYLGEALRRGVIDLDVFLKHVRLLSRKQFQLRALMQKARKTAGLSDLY
#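 Compounds were pin-transferred onto Tsg101 binding domain (10 uM final) in HEPES pH 7.5 buffer, then FITC-PTAP peptide was added at 50 nM final. After 20 min at RT, polarization reported peptide displacement across a qHTS concentration series.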
# * hit, by the source's call; ? = inconclusive; . = no result given; ! = a repeat was not active. The list is not random: actives were taken first. Their share in the collection is about 2.9%. Unless noted, calls follow the shape of the full dose curve.
SMILES,DRD3 antagonist,Rango release inh,MmCpn inh,Rango complex inh,D3 ag,PTAP TSG101 blk
CC[C@H](NC(C)C)[C@H](O)c1ccc(O)c2[nH]c(=O)ccc12,.,.,.,.,45*,.
CCOC(=O)N1CCC(NC(=O)c2ccc3c(c2)N(Cc2ccccc2)C(=O)c2ccccc2S3=O)CC1 (stereo not given),.,.,.,.,47*,.
CCC1=NN(C(=O)CCc2ccccc2)C(O)(C(F)(F)F)C1 (stereo not given),?,10%,-5%,0%,-2,-1%
Cn1c(=O)c(=O)n(C)c2cc(S(=O)(=O)N3CCCC3C(=O)Nc3cccc(F)c3)ccc21 (stereo not given),.,.,.,.,-9,.
CN1CCN(CCCNC(=O)Cn2ncc3c4ccccc4n(C)c3c2=O)CC1,-1,8%,1%,-1%,0,-8%
O=S(=O)(c1ccc(Cl)cc1)c1nc(-c2ccccc2F)oc1NCCCN1CCOCC1,-60*,-1%,-2%,-2%,-31,-2%
NC(=O)C1CCN(c2nc(-c3cccc([N+](=O)[O-])c3)cs2)CC1,.,.,1%,.,.,.
CC(C)C[C@H]1CNC(=O)C(=O)N1CC1CCN(CCc2ccccc2)CC1,-76*,.,.,.,-14,.
O=C(CSC1=Nc2ccccc2C2CC=NN12)Nc1ccc2c(c1)OCO2 (stereo not given),-50*,7%,-2%,-3%,-16,-5%
Fc1ccc2cnc(-c3ccccc3)c(-c3cccc(C(F)(F)F)c3)c2c1,-64*,19%,-4%,-4%,-13,-3%
c1ccc2c(NC3CCCC3)nnc(NC3CCCC3)c2c1,-71*,-1%,-3%,0%,1,-5%
C(=C\c1ccccc1)/CN1CCN(C(c2cc3ccccc3o2)c2nnnn2C2CCCCC2)CC1 (stereo not given),-76*,.,.,.,-13,.
COc1ccc(OC)c(CNC(=O)c2c(C)oc3ncn(C)c(=O)c23)c1,.,.,.,.,-3,.
COc1ccc(-n2c(=S)[nH]c3cc(C(=O)NCc4ccco4)ccc3c2=O)c(OC)c1,-61*,4%,0%,-6%,-3,-3%
Cc1ncc([N+](=O)[O-])n1CCOC(=O)NC(Nc1ccc(F)cc1)C(Cl)(Cl)Cl (stereo not given),-10,-1%,1%,-2%,0,-1%
C/C=C(\C)C(=O)OC1[C@H](OC(C)=O)C2(CO)C(CC1(C)C)C1=CCC3C4(C)CCC(O[C@@H]5O[C@H](C(=O)O)[C@@H](O[C@@H]6O[C@H](CO)[C@@H](O)[C@H](O)[C@H]6O)[C@H](O)[C@H]5O[C@H]5O[C@H](CO)[C@@H](O)[C@H](O)[C@H]5O)[C@](C)(CO)C4CCC3(C)[C@]1(C)C[C@H]2O (stereo not given in full),-121*,4%,.,1%,-44,-11%
CC(=O)Nc1ccc(S(=O)(=O)NCc2ccc(C(=O)NCc3ccc(Cl)cc3)cc2)cc1,-19,-2%,0%,-4%,-9,-10%
Cc1ccc([N+](=O)[O-])c(OCCN2CCC(Cc3ccccc3)CC2)c1,-83*,13%,-2%,2%,-33,-5%
O=[N+]([O-])c1ccc(N/N=C/c2cccc(O)c2O)c(S(=O)(=O)N2CCOCC2)c1,-64*,?,4%,0%,-8,1%
CC1(c2nnc(-c3ccccc3)o2)CC(c2ccc(Cl)cc2)=NO1 (stereo not given),46,-5%,1%,4%,43*,-1%
Cc1ccc(C)c(N2CCN(C(=O)Nc3cn(CC(C)C)c(=O)c4ccccc34)CC2)c1,.,.,.,.,-1,.
Cc1ccccc1OCC(=O)Nc1c(C)ccc2nsnc12,.,.,.,.,22,.
COc1cc(NC(C)CCCN)c2ncccc2c1Oc1ccccc1 (stereo not given),-56*,-24%,-2%,?,7,-2%
CCN(Cc1nc(-c2cccc(C)c2)no1)C(=O)c1ccco1,1,27%,1%,-1%,17,-2%
C=CCOc1cc(Cl)ccc1C(=O)NCCN(CC)CC,.,.,.,.,-24,.
SMILES,DRD3 antagonist,Rango release inh,MmCpn inh,Rango complex inh,D3 ag,PTAP TSG101 blk
O=c1[nH]c(SCc2ccccc2)nc2c1CCCC2,.,.,.,.,10,.
CCOc1ccc(NC(=O)c2c(NCc3cccnc3)sc3c2CCCC3)cc1,.,.,.,.,6,.
OC(COc1ccccc1)CN1CCCC1 (stereo not given),-6,10%,-2%,-1%,-11,2%
COc1ccc(NC(=O)c2oc3ccccc3c2NC(=O)c2cc3ccccc3o2)c(OC)c1,.,.,.,.,-3,.
Cc1cc(C)c2c(NC(=O)c3ccccc3Cl)c(C(=O)NCc3ccc(Cl)cc3)sc2n1,.,.,.,.,4,.
CCOc1cc(S(=O)(=O)NCc2ccccc2)c(OCC)cc1-n1cnnn1,-16,-6%,.,1%,0,-11%
CCCCCCSc1cc(-c2nc3cc(C)ccn3c2NCCCC)ccc1OC,54,-11%,-2%,?,-26,1%
Cc1ccc(C)c(N2CCN(C(=O)Cn3cnc4sc(C)c(S(=O)(=O)N5CCN(c6ncccn6)CC5)c4c3=O)CC2)c1,.,.,.,.,-16,.
Cc1ccc2c(=O)cc(C(=O)Nc3sc4c(c3C(=O)NCc3ccco3)CCC4)oc2c1C,.,.,.,.,-10,.
O=S(=O)(Nc1ccccc1)c1ccc(NS(=O)(=O)c2c(F)cccc2F)cc1,6,-1%,0%,0%,41*,0%
COc1ccc(CC(N)c2csc(Nc3cccc(OC)n3)n2)cc1 (stereo not given),-83*,.,.,.,-13,.
CCOc1cc(S(=O)(=O)N(Cc2ccccc2)Cc2ccccc2)c(OCC)cc1-n1cnnn1,-63*,0%,0%,3%,-3,.
O=C(Nc1ccc(CN2CCCCC2)cc1)Nc1ccccc1Cl,-52*,-9%,2%,0%,-28,-4%
O=C(CCN1CCCCC1)c1ccc2c(c1)OCO2,-65*,3%,-2%,3%,-12,-1%
COc1cc(CN2CCN(c3cccc(Cl)c3)CC2)cc(OC)c1OC,-71*,17%,2%,1%,-18,-7%
Cc1[nH]nc(SCC(=O)N2CCCC2)c1[N+](=O)[O-],-13,1%,1%,?,2,-8%
CCOC(=O)CSc1nc2c([nH]c3ccccc32)c(=O)n1-c1ccc(OCC)cc1,.,.,.,.,-7,.
COc1cccc(-c2noc(Cn3nc(C(=O)O)c4ccccc4c3=O)n2)c1,3,3%,-2%,7%,8,0%
COC(=O)C1=C(C)NC(=O)NC1c1cn(-c2ccccc2)nc1-c1ccc(OC)c(Cl)c1 (stereo not given),.,.,.,.,2,.
Fc1ccc(Nc2nc(SCc3ccccc3F)nc3ccccc23)cc1,.,.,.,.,16,.
COc1ccc2c(c1)CCc1c(C(=O)Nc3ccc(F)c(Cl)c3)noc1-2,.,.,.,.,-3,.
CCC(C)NCCOc1cc(C)cc(C)c1C (stereo not given),-69*,-8%,-5%,?,-15,-4%
